# Experimental data: PubChem BioAssay AID1042 (National Center for Advancing Translational Sciences (NCATS), 2008)
# Inconclusive results are not listed. Active and inactive are the calls of the source.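 Rule for the calls: active = raised CDH13 expression over DMSO controls, judged by fold change in triplicate runs, no set cutoff; inconclusive = doubtful CDH13 rise, criteria not stated; inactive = no rise, falls in expression ignored.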
# Assay: CDH13 Derepression/Induction Secondary Assay for qHTS Assay for Epigenetic Modulators
# Details: H358 cells, CDH13 mRNA qPCR, 72 h; hits give high values
# Text: NIH Molecular Libraries Screening Centers Network [MLSCN] NIH Chemical Genomics Center [NCGC] MLSCN Grant: 1 X01 MH079860-01 Assay Provider: Elisabeth D. Martinez, University of Texas SW Medical Center NCGC Assay Overview: This secondary assay characterizes selected actives identified in the qHTS of the Locus Derepression (LDR) assay (PubChem AID 597). The LDR assay detects the derepression of a GFP reporter that is stably integrated in a region of the genome of murine c127i mammary cells that is presumably silenced. Compounds that cause derepression of the locus to express GFP are identified by enumerating GFP positive cells using a laser-scanning microplate cytometer. Selected LDR actives were assayed for the induction of CDH13 gene expression, a gene silenced by methylation of its promoter. […]
# NCGC Assay Protocol Summary Exponentially growing H358 non-small cell lung cancer cells were treated daily with fresh media containing the indicated concentrations of compounds for 72 hr. Cellular RNA was extracted, quantified, DNAse treated and reverse transcribed. The resulting cDNA was amplified in TaqMan real time quantitative PCR assays (Applied Biosystems) containing validated primers specific for CDH13 (Hs00169908.m1). […] Gene expression was measured by fold-induction over control DMSO-treated samples (36-37 average cycle time). […]
smiles,measurement,value
CN1CSC(=S)N(C)C1,fold change,1 (inactive)
